# A selection: hits, their analogues and other compounds. The true share with any hit is near 4.3%.
# HIF-2a inh = HIF-2a inhibition; 786-0 RCC cells HIF-2a reporter, luciferase luminescence, overnight; inhibition, % at 18.8 µM; 360,000 tested, 0.72% active;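 active = inhibition of the luminescence signal of 40% or more relative to plate controls, in a single-dose primary screen at 18.75 µM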
# Peg3 promoter = reduces Peg3 promoter-driven luciferase expression in HeLa. HeLa PEG-Prom luciferase reporter, luminescence, overnight. inhibition, % at 20 µM. 360,000 tested, 1.7% active. AID 588405;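 active = inhibition of at least 50% at 20 µM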
# KKLEB tox = reduces viability of KKLEB cystic fibrosis airway cells. activity change (cytotoxicity), % at 5 µM. AID 602141. 360,000 tested, 0.36% active. KKLEB CF airway cells viability, ATPlite luminescence, overnight; stronger effect = lower value; cells stimulated with P. aeruginosa culture filtrate;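 active = corrected activity change at or below -50% at 5 µM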
# MITF TRPM1 inh = inhibitors of MITF-driven TRPM1 promoter in melanoma cells. SK-MEL-5 TRPM1 promoter luciferase, 24 h. inhibition, % at 12.5 µM. 330,000 tested, 0.83% active. AID 488899;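 active = mean inhibition across replicates of 60% or more, whatever share of single replicates reaches that level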
# CHOP inh = inhibitors of CHOP induction in ER stress response; CHO-K1 CHOP-promoter luciferase, tunicamycin-induced, 15-18 h; inhibition, % at 10 µM; 220,000 tested, 3.8% active;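 active = compounds that reduced the stress-induced luciferase reporter signal by more than about 70% of percent inhibition, limit read from the data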;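 also: 0% = tunicamycin plus vehicle and 100% = wells without tunicamycin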
# CF NFkB block = inhibitors of cystic fibrosis induced NF-kB; KKLEB NF-kB-GFP reporter, PAF-induced, GFP fluorescence overnight; inhibition, % at 5 µM; 360,000 tested, 0.86% active; AID 588850;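 active = at least 50% inhibition at 5 µM, scaled per plate between neutral and stimulator controls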;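 also: PAF is a Pseudomonas aeruginosa culture filtrate used as stimulus; plate controls were PAF-stimulated DMSO wells for no effect and unstimulated DMSO wells for full effect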
# * marks the source's active call; other numbers are inactive results; u = inconclusive; x = no result shown.
SMILES,HIF-2a inh,Peg3 promoter,KKLEB tox,MITF TRPM1 inh,CHOP inh,CF NFkB block
CCOC(=O)c1nnn(-c2ccc([N+](=O)[O-])cc2[N+](=O)[O-])c1C,-1,11,8,77*,-14,-37
Cc1[nH]c(=O)[nH]c(=O)c1S(=O)(=O)N(CC(C)C)CC(C)C,10,-1,12,2,-1,-11
O=C(Nc1ccccc1C(=O)Nc1nnc(C(F)(F)F)s1)c1ccccc1Cl,-4,48,-61*,17,74*,56*
COc1cc(C(=O)Nc2ccc3c(c2)Cc2cc(NC(=O)c4cc(OC)c(OC)c(OC)c4)ccc2-3)cc(OC)c1OC,5,23,-77*,13,47,68*
Cc1cc(C)c2nc(SCC(=O)NCCC3=CCCCC3)cc(C)c2c1,22,11,-6,9,92*,4
CC(CC(=O)c1ccccc1)=NCC(O)CN=C(C)CC(=O)c1ccccc1 (configuration not stated),7,19,-10,x,x,-5
CCCCN(C=O)c1c(CC)nc2ccc(C(=O)NCCCN3CCCC3=O)cn12,11,0,-6,x,x,-7
CCc1nc2ccc(C(=O)NC3CCN(Cc4ccccc4)CC3)cn2c1N(C)Cc1cc2ccccc2s1,-4,94*,-8,x,x,31
Nc1nc(-c2ccccn2)nc(N)c1Cc1c(F)cccc1Cl,-101,-15,-2,17,71*,10
S=C(NNc1nc(Nc2ccccc2)nc(N2CCCCC2)n1)NC1CCCCC1,10,13,-1,1,83*,-11
Cc1c(Cl)c([N+](=O)[O-])nn1CCCC(=O)N1CCN(c2ccccc2)CC1,6,-1,4,7,42,7
CCCN=C(C)c1c(-c2ccccc2)[nH]n(-c2nc3ccccc3s2)c1=O,-126,-45,-19,-7,72*,0
COc1ccccc1N1CCN(C(=O)C(=O)c2cccc([N+](=O)[O-])c2)CC1,0,x,x,x,x,x
O=C(Cn1cc(C(F)(F)F)cc(Cl)c1=O)NCCc1ccc(Cl)cc1Cl,9,2,16,-8,74*,-38
CC(=O)c1ccc(-c2cccc(-c3nc4ccccn4c3NC3CCCCC3)c2)cc1,-76,62*,-19,-10,x,30
CCOC(=O)N1CCN(c2nc(-c3ccco3)cc(C(F)(F)F)n2)CC1,-16,-2,3,0,86*,15
CCCC1(c2ccccc2)NC(=O)N(CC(=O)Nc2sc(-c3ccccc3)cc2C(=O)OCC)C1=O (configuration not stated),-23,-7,-8,4,85*,11
O=S(=O)(NCC(c1cccs1)N1CCc2ccccc2C1)c1ccccc1 (configuration not stated),-7,-1,-1,2,x,21
O=C(NC(=S)Nc1cc([N+](=O)[O-])ccc1O)c1cccnc1,-53,-35,10,-22,55,-14
CSc1ncnc2c1ncn2CCCNCC(c1ccccc1)c1ccccc1,-5,3,1,x,x,-14
CCOC(=O)c1c(CSC(=N)N)n(-c2ccc(C)cc2)c2cc(Br)c(OC(C)=O)cc12,13,54*,7,u,-13,12
c1ccc2c(c1)nc(N1CCOCC1)c1ccccc12,10,14,-4,-25,49,0
COc1cc(OC)cc(C(=O)NNC(=S)NC2CC2)c1,-4,0,7,13,-1,-3
C/C(=N\NC(=O)c1nnn(-c2nonc2N)c1CSc1ccc(C)cc1)c1cccs1,-5,13,-8,x,x,35
Cc1ccc(NC(=O)CC2Nc3ccccc3NC2=O)cc1Cl (configuration not stated),-201,-57,-52*,1,x,43
Cc1cccc(/C=N/n2c(-c3cc(-c4ccccc4)n[nH]3)n[nH]c2=S)c1,-10,-7,4,-2,75*,5
COc1ccc(C(CNC(=O)COc2cccc(C(F)(F)F)c2)N2CCCC2)cc1 (configuration not stated),-7,-8,-4,-2,x,5

# Compound activity as filed in PubChem BioAssay.
